# Many of the other results were omitted from the sample, so hits are more common in it than they were.
# HIV RNase H inh: blocks HIV-1 RNase H cleavage of RNA/DNA duplex; P04585; RT-RNase H RNA/DNA duplex cleavage, fluorescence; inhibition, % at 10 µM; 1.9% of 65,000 active; AID 565; in the data active = inhibition above about 50%
# * marks the source's active call; other numbers are inactive results.
SMILES,HIV RNase H inh
O=C(O)CCc1ccc(-c2cccs2)n1Cc1ccco1,-7
CCSC1=C(C#N)C(c2ccc(OC)c(OC)c2)CC(=O)N1 (stereo not given),-7
Cc1sc2nc(C(C)Sc3nnc(C)n3-c3ccccc3)[nH]c(=O)c2c1C (stereo not given),-9
O=C(Nc1ccc2nc(-c3ccc(Br)o3)[nH]c2c1)c1ccco1,55*
CCOC(=O)N1CCN(C(=O)Cc2ccsc2)CC1,-12
COc1ccc(C(=O)c2ccc(OC)c(OC)c2)cc1OC,-37
CC1(C)CC(=O)CC(=Nc2ccc(C(=O)O)cc2)C1,-13
O=C(COC(=O)C1CCCCC1C(=O)N1CCc2ccccc21)NCc1ccco1 (stereo not given),24
CNS(=O)(=O)c1cccc(C(=O)OC2CCCCC2=O)c1 (stereo not given),1
COc1ccccc1CC(NC(C)=O)C(=O)N1CCN(C(=O)Nc2ccccc2Cl)CC1 (stereo not given),-3
Cc1ccc(-n2c(SCC(=O)NCc3ccco3)nc3sc(C)c(C)c3c2=O)cc1,55*
O=C(c1ccc2c(c1)OCO2)N1CCN(c2ccccc2)CC1,-7
COc1ccc(Cn2nnnc2C(c2cc3cc(C)ccc3[nH]c2=O)N2CCOCC2)cc1 (stereo not given),-18
CCOc1cc(N2CCOCC2)c(OCC)cc1NC(=O)C(NC(=O)c1ccco1)C(C)C (stereo not given),-4
COc1ccc(OC)c(C2=Nn3c(nnc3-c3cccc(OC(C)C)c3)SC2)c1,6
COc1ccc2[nH]cc(C(=O)CN3CCN(C/C=C/c4ccccc4)CC3)c2c1,2
COc1ccccc1C(=O)Nc1nnc(-c2ccc3c(c2)CCCC3)o1,-31
CCc1c(C)nc(/N=C(/NC(=O)c2ccccc2)Nc2ccccc2OC)[nH]c1=O,41
CCOC(=O)c1nn(-c2ccc(OC)cc2)c(=O)c2c(N)scc12,75*
CCS(=O)(=O)N1CCN(c2nc(-c3ccccc3)cs2)CC1,56*
CCOC(=O)c1ccc(CNC(=O)c2cc(C(C)(C)C)oc2C)o1,-4
COC(=O)c1sc(=S)n(-c2cc(F)ccc2F)c1N,72*
COc1ccc(-c2cc3c(=O)n(CC(=O)NC4CCN(Cc5ccccc5)CC4)ncn3n2)cc1,64*
O=C(CN1CCOc2ccccc21)N1CCCC1,-7
O=C(NC1CCS(=O)(=O)C1)c1ccccc1C(=O)c1ccccc1 (stereo not given),-4
SMILES,HIV RNase H inh
Cc1nn(Cc2ccccc2)c(C)c1NC(=O)c1cc2nc(-c3ccco3)cc(C(F)(F)F)n2n1,6
O=C(COC(=O)c1ccccc1S(=O)(=O)N1CCCCC1)NCC(F)(F)F,-16
COc1ccc(OC)c(C2C3CN(C(C)C)CC=C3C(C#N)=C(N)C2(C#N)C#N)c1 (stereo not given),18
Cc1ccc2c(CC(=O)O)coc2c1C,-9
CC1=C(C)SC(=C(C#N)c2nnc(N3CCOCC3)n2-c2ccccc2)S1,3
CCOc1ccc(NC(=O)CN2C(=O)C3CCCN3C2=O)cc1 (stereo not given),1
CC1(C)NC(=O)N(CC(O)CN2CCCCC2)C1=O (stereo not given),1
O=C1CCCc2nc(N3CCc4ccccc43)ncc21,3
O=C(NCC(c1cccs1)N1CCOCC1)c1cc2ccccc2o1 (stereo not given),4
C=CCSc1nnc(-c2ccccc2NC(=O)CC)c(=O)[nH]1,-3
CCc1nnc(NC(=O)Cn2nnc(-c3ccccc3F)n2)s1,-3
O=C(Cn1cnc2c(nnn2Cc2ccc(F)cc2)c1=O)N1CCCc2ccccc21,5
COc1ccc(C2CC(=O)N3CN(Cc4ccco4)CSC3=C2C#N)cc1 (stereo not given),20
COC(=O)C1C(=O)N2CCCSC2=C(C#N)C1c1cccs1 (stereo not given),0
COc1ccc(CCC(=O)Nc2ccc(-c3noc(-c4ccc(OC)c(OC)c4)n3)cc2)cc1,61*
CC(=O)N1CCN(CCN=CC2=C(O)CC(c3ccco3)CC2=O)CC1 (stereo not given),-7
O=C(NCC1CCCO1)C1CC(c2ccc(Cl)c(Cl)c2)=NO1 (stereo not given),-23
O=C(CSc1nnc(Nc2ccccc2)s1)NCc1ccco1,-5
O=C(COc1ccc2c(c1)OCO2)Nc1ccc2c(c1)oc1ccccc12,59*
CCn1ncc(C2=NOC(C(=O)NCc3ccc(Cl)cc3)C2)c1C (stereo not given),-9
O=C(CCN1CCN(Cc2ccccc2)CC1)Nc1cccc(Cl)c1,-3
Cc1ccc(NC(=O)c2cc(-c3ccco3)on2)cc1,-14
CCOC(=O)N1CCN(C(=O)CCSc2ccccc2)CC1,-2
O=C(c1cnn2c(C(F)(F)F)cc(-c3ccco3)nc12)N1CCc2ccccc2C1,-7
Cc1cc(NC(=O)CSc2ncnc3sc4c(c23)CCC(C)C4)no1 (stereo not given),84*
SMILES,HIV RNase H inh
Cn1c(SC/C=C/c2ccccc2)nnc1-c1ccco1,-8
CC1=C(C(=O)Nc2cccc(C)n2)C(c2ccc3c(c2)OCO3)C2=C(CC(c3ccco3)CC2=O)N1 (stereo not given),-1
N#CC1=C(N)Oc2c(oc(CO)cc2=O)C1c1cccs1 (stereo not given),4
CN1C(=O)c2c(sc3c2CCCC3)NC1c1ccccc1O (stereo not given),52*
CC(=O)c1c(C)nn(C(=O)N2CCOCC2)c1C,1
O=C(NCCS(=O)CCNC(=O)C(F)(F)F)C(F)(F)F,-5
COC(=O)c1ccccc1NC(=O)C12CCC(C)(C(=O)O1)C2(C)C (stereo not given),-3
COc1ccc(OC)c(-c2cc(C(=O)N3CCN(c4ccccc4)CC3)no2)c1,-11
CCn1c(SCC(=O)c2cc(C)n(CC3CCCO3)c2C)nc2ccccc21 (stereo not given),-4
O=C(Nc1nc(-c2ccccc2)cs1)c1ccc(Br)o1,66*
COc1ccc(-c2nnc(SCC(=O)N3CCCC3)o2)cc1OC,4
COC(=O)c1nn2c(C(F)(F)F)cc(-c3ccc(Br)o3)nc2c1Br,64*
O=C(CSc1nnnn1-c1ccccc1)N1CCc2ccccc21,-6
CC(C)[C@@]1(NC(=O)[C@@H]2C[C@@H]3c4cccc5[nH]cc(c45)C[C@H]3N(C)C2)O[C@@]2(O)[C@@H]3CCCN3C(=O)[C@H](Cc3ccccc3)N2C1=O,-29
CN(C=O)CP(=O)(O)CCN1CCCC1=O,-1
Cc1cc(C)nc(Nc2ccc(N3CCOCC3)cc2)n1,4
COc1ccc(-c2c(C)oc3cc(O)cc(O)c3c2=O)cc1OC,-15
COc1cc2c(c(OC)c1)C(c1cccc(OC)c1OC)CC(=O)N2 (stereo not given),-44
CCOC(=O)N1CCN(c2ncnc3c2cnn3-c2ccc(Cl)cc2)CC1,69*
CCOc1ccccc1N1CCN(CC(O)COc2ccc3c(C)cc(=O)oc3c2)CC1 (stereo not given),6
Cc1cccc(CSc2nnc(-c3ccccn3)n2N)c1,52*
Cn1nnc2cc(C(=O)N3CCC(c4ccccc4)C3)ccc21 (stereo not given),0
COc1ccc(S(=O)(=O)Nc2cc(C)c(O)cc2C(C)C)cc1,55*
COc1ccc(OCc2nn3c(-c4ccco4)nnc3s2)cc1,-15
C=CCn1c(Cc2nc3ccc(Cl)cc3[nH]2)n[nH]c1=S,58*
N#CC1=C2SCN(Cc3ccccc3)CN2C(=O)CC1c1ccccc1F (stereo not given),61*
O=c1cc(CSc2ccc(S(=O)(=O)N3CCCCC3)cn2)nc2sccn12,-11
Cn1nnc(NC(=O)COc2ccc(C3CCCCC3)cc2)n1,-14
CCc1nn(C(C)C(=O)Nc2cccc(C)c2C)c(=O)c2cc3occc3n12 (stereo not given),-3
CC(C)Cn1c(SCc2nnc(-c3cccs3)o2)nc(O)cc1=O,-1
